IL-2 act: IL-2 activation; AID 652025; IL-2 activation reporter assay, cell-based qHTS; stimulated with anti-CD3/CD4/CD28 beads; in transgenic mouse T cells; activation, % (series mostly up to about 46 µM); actives 0.065% (n = 360,000); in the data active means activation above about 50%; inconclusive means mostly about 30% to 49%; further: 0% is about no effect
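Unstimulated transgenic mouse T cells; 60-min compound exposure; bead-based TCR/CD4/CD28 stimulation; 18 h culture, 37 degrees C; dual fluorescence (EGFP, DsRed) plate cytometry.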
TRPML1 agonist: agonists of human TRPML1 channel; Q9GZU1; TRPML1-expressing cells, Ca2+ dye fluorescence, FDSS; activation, % (concentration not given with the values); actives 0.12% (n = 410,000); in the data active means activation above about 50%; inconclusive means mostly about 30% to 49%; further: 0% is about no effect
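Agonist activity was taken from a 110 s kinetic Ca2+ dye read on the FDSS after pinning compounds onto TRPML1-DL cells. The cells were seeded at 1,500/well with Tet inducer, incubated about 16 h, then dye-loaded at room temperature.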
TSG101-PTAP inh: blocks PTAP/TSG101 interaction to inhibit HIV-1 budding | Q99816 | Fluorescence polarization, FITC-PTAP peptide / Tsg101 binding | Potency, µM (highest dose often 115 µM), for inactives: at the highest dose activity change, negative = inhibition, usual class: inhibitors | 340,000 tested, under 10 active | AID 493005; active means well fitted inhibition curve with a large enough effect in the main read-out, with a control signal flat, not every such curve was filed as active; inconclusive means small, poorly fitted or top-dose-only effect, or effect the other way, or a change in a side signal; inactive means no such curve, though single readings can be large or run the other way; further: potency means the concentration at half of the fitted maximal effect; % of control where 0% means no effect
Target sequence (Q99816 whole entry, looked up): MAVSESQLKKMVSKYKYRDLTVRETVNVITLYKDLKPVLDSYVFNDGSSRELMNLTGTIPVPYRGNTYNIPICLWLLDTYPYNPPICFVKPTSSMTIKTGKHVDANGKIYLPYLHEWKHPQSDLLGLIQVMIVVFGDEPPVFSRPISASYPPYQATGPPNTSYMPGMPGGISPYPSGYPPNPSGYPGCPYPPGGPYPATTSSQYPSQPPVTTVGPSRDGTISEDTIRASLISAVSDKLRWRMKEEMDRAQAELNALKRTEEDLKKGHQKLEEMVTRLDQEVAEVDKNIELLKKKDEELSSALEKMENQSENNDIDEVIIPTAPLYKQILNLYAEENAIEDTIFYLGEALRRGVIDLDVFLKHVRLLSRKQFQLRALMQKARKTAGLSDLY
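Fluorescence polarization binding of Tsg101 binding domain (10 uM final) to FITC-labeled PTAP peptide (50 nM final) in HEPES pH 7.5 buffer with NaCl, Tween 20, EDTA, TCEP. Compounds added before peptide; binding 20 min at RT.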
BRCA1 expr act: BRCA1 expression activation. AID 624202. Potency, µM (highest dose often 46.1 µM), for the others: at the highest dose activation, hits mostly activators. MCF7-BRCA1-FFLuc reporter, luminescence, 48 h; response scale: scaled: vehicle 0%, 10 µM genistein 100%. actives 1.1% (n = 380,000); further: potency means the concentration at half of the fitted maximal effect; nearly all actives have a fitted effect of over 80% in size
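First, MCF7-BRCA1-FFLuc cells (2000/well) attach for 2 h; next, compounds are pin-added and incubated 48 h at 37 °C; finally, luciferase reagent is added and luminescence read after 15 min.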
TRPML1 inh: inhibitors of human TRPML1 channel; Q9GZU1; AID 624415; activity change, negative = inhibition, % (test concentration not listed); actives 0.02% (n = 390,000); TRPML1-inducible cells, Ca2+ dye fluorescence, FDSS; hits give low values; inhibition of EC80 agonist-evoked calcium signal; in the data active means activity change below about -50%; inconclusive means between about -30% and that limit;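 further: stimulus is agonist 54-4 at its EC80 concentration; on the % scale 0 is the no-effect control and ±100 the full control effect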
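Calcium fluorescence in TRPML1-DL cells induced overnight with Tet: a 110 s read after compound pin addition, then a 110 s antagonist read after challenge with 54-4 at 4 uM final (EC80).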
PKM2 activator: increases activity of human pyruvate kinase M2; P14618; purified PKM2, Kinase-Glo ATP luminescence, activation; response scale: 0% is enzyme alone, no compound; Potency, µM (top dose mostly 57.5 µM), for inactives: top-dose activation, actives largely listed as activators; actives 0.34% (n = 260,000); AID 1631; further: potency means the concentration at half of the fitted maximal effect; on the % scale 0 is the no-effect control and ±100 the full control effect; nearly all actives have a fitted effect of over 55% in size
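hPK-M2, >95% pure; 0.1 mM ADP / 0.5 mM PEP final; imidazole pH7.2 buffer w/ 7 mM MgCl2, 50 mM KCl; 1 h RT; Kinase-Glo lum. Intermediate enzyme activity for dual inhibitor/activator qHTS.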
Numbers without * were called inactive; ? = inconclusive; . = no result given; [ ] = dose if it differs, or a comment. Sampled rows, rich in hits. Any-hit rate of the full collection: about 1.3%. Unless noted, the call rests on the fitted dose curve; in most records, active means well fitted activation curve with a large enough effect; inconclusive means small, poorly fitted or top-dose-only effect; inactive means no such curve, though single readings can be large or run the other way.

SMILES | IL-2 act | TRPML1 agonist | TSG101-PTAP inh | BRCA1 expr act | TRPML1 inh | PKM2 activator
CCOC(=O)c1ccc(-c2ccc(/C=N/NC(=O)Cc3nnc(N)s3)o2)cc1 | 1 | -1 | 0% | 2.2µM* | 4 | 3%
Cc1cc2c(cc1S(=O)(=O)Nc1ccc(F)cc1)n(C)c(=O)c(=O)n2C | 6 | 0 | 12% | -26% | 1 | 2.5µM*
CCOC(=O)c1noc2nc(C)n(CC(=O)Nc3cc(Cl)ccc3OC)c(=O)c12 | . | -1 | . | . | 12 | .
CCOc1ccc(C(=O)Nc2cccc(-c3ccc(N4CCOCC4)nn3)c2)cc1OCC | 0 | 1 | 2% | 11µM* | -9 | .
Cc1cc(C)c2c(=O)n(CC(=O)Nc3cccc(Cl)c3C)sc2n1 | -4 | 4 | 0% | -8% | -9 | 3.2µM*
CCOC(=O)c1sc(NC(=O)C(C)(C)C)cc1C | -2 | -1 | -4% | 3.2µM* | -7 | 1%
COC(=O)[C@@]12C[C@@H](CC(=O)NCCc3ccccc3OC)C(=O)N(Cc3cccc4ccccc34)C1=CCC(C)(C)C2 | -1 | . | . | . | . | .
Cc1ccc(/C=C/C2=Cc3c(sc(NC(=O)CSc4n[nH]c(N)n4)c3C#N)C(C)(C)C2)o1 | . | . | . | . | . | 4.5µM*
COc1ccc(Cl)cc1NC(=O)c1cc(C)nc2c1c(C)nn2-c1ccccc1 | . | 0 | . | . | -15 | .
CN(C(=O)c1cc2sccc2n1C)C1CCCCC1 | -3 | 1 | -13% | 6.3µM* | -24 | 0%
COc1ccc(/C=C/C(=O)Nc2ccccc2)cc1OC | -5 | 1 | 2% | 11µM* | -2 | 10%
CCCC(=O)OCc1cnc(C)c2oc(=O)c(C(=O)Nc3ccc(F)cc3C)cc12 | . | 0 | . | . | 11 | .
Cc1cc(C)n(-c2ccc(C(=O)NC3=NCCS3)cc2)n1 | 1 | 1 | -1% | 11µM* | -6 | 4%
COc1ccc(NC(=O)C2CCCC2)cc1 | -1 | 0 | -3% | 20% | 5 | 0%
CN(C)N=Nc1ccc(S(N)(=O)=O)cc1 | 0 | 2 | 2% | -1% | -29 | 2%
O=c1cc(CSc2nnnn2-c2ccccc2)nc2sccn12 | -1 | 0 | 0% | 3% | -12 | ?
CCOC(=O)c1c(NC(=O)c2cc(-c3cccc(OC)c3)on2)sc2c1CCCC2 | . | 0 | . | . | 20 | .
CC(C)(C)c1ccc(-c2nnc(NC(=O)c3ccccc3)s2)cc1 | -2 | 0 | -4% | 3.2µM* | -5 | 0%
COc1ccc(CC(=O)Nc2ccc(-c3csc(C)n3)cc2)cc1 | 0 | -1 | 0% | 23% | -6 | 1%
CN(C)C(=O)COc1ccc2cc(-c3ccccc3)c(=O)oc2c1 | -1 | 0 | -6% | 11µM* | -15 | -3%
O=C(OCC(=O)N1CCN(C(=O)c2ccco2)CC1)c1cc(-c2ccc(Cl)c(Cl)c2Cl)nc2ccccc12 | 0 | 0 | -3% | -75% | 1 | ?
COc1cccc2cc(-c3nc(-c4cccs4)no3)c(=O)oc12 | . | 1 | . | . | -7 | .
Cn1cccc1/C=N/NC(=O)c1cccs1 | 0 | 4 | -1% | ? | -1 | .
CN(C)c1ccc(/C=C/c2nc3ccccc3s2)cc1Cl | . | 0 | . | 32% | . | .
COc1ccc(-n2c(C)cc(/C=C3\SC(=O)NC3=O)c2C)cc1 | -3 | 3 | 0% | 11µM* | 3 | .
SMILES | IL-2 act | TRPML1 agonist | TSG101-PTAP inh | BRCA1 expr act | TRPML1 inh | PKM2 activator
Cn1c(=O)n(C)c2cc(S(=O)(=O)NCc3ccccc3)ccc21 | 1 | -1 | -3% | -20% | -8 | 18µM*
Nc1c(C(=O)N/N=C/c2ccc(F)cc2)oc2nc(-c3ccccc3)cc(-c3ccco3)c12 | 230* | 0 | 23% | -35% | -17 | -6%
Cc1ccc(NC(=O)CSc2nc3c(c(=O)[nH]2)CN(Cc2ccc(F)cc2)CC3)cc1C | 3 | -1 | 0% | -31% | -7 | -3%
O=c1cc(-c2ccccc2Cl)oc2cc(O)cc(O)c12 | 0 | 2 | -2% | ? | 23 | 35%
N#Cc1c(N)n(Cc2ccccc2)c(=O)c2cc([N+](=O)[O-])ccc12 | -3 | 0 | -3% | -23% | -7 | .
O=C(NCC(=O)N1CCN(c2ccccc2)CC1)c1ccc(Cl)cc1 | 0 | 0 | -1% | 2% | -54* | .
Fc1ccc(/C=C/c2ccc3ccccc3n2)cc1 | . | 0 | . | . | . | .
Cc1ccc(C(=O)NCCSC(C)(C)C)cc1[N+](=O)[O-] | -2 | 0 | 0% | 11µM* | -8 | -9%
NC(=O)c1cccnc1Nc1cccc([N+](=O)[O-])c1 | 0 | 0 | -2% | 1.8µM* | 4 | 4%
Cc1cccc(C(=O)NNC(=O)c2cccc(C)c2)c1 | 0 | 0 | -1% | 20% | 9 | 1%
C1=Cc2ccccc2/C1=C\c1ccc2c(c1)OCO2 | . | 0 | . | . | . | .
CCOC(=O)c1oc2ccc(CNC3CCCCC3)c(Cl)c2c1C | -1 | 1 | -2% | -10% | 44 | -3%
CN(C)S(=O)(=O)c1ccc(C(=O)NCCOc2ccc(F)cc2)cc1 | -2 | -1 | -9% | 11µM* | -8 | 6%
CCOC(=O)c1c(C)n(-c2ccccc2)c2ccc(OC(=O)c3cc(OC)cc(OC)c3)cc12 | . | 0 | . | . | 16 | .
Cc1ccccc1Cn1c2ccccc2c2cnn(CC(=O)NCC(C)c3ccccc3)c(=O)c21 (stereo not given) | . | 1 | . | . | 8 | .
CCc1cccc(NC(=O)C(c2ccccc2)N2Cc3ccccc3C2=O)c1 (stereo not given) | . | 1 | . | . | 13 | .
O=C(O)c1ccc(COc2ccc([N+](=O)[O-])cc2Cl)cc1 | -2 | 0 | . | 13µM* | 8 | .
COc1ccc(NC(=O)Nc2ccc3oc(C)nc3c2)cc1 | -4 | 0 | -1% | 2.8µM* | -4 | 0%
Clc1ccc2c(Cl)cc[n+](CCC3CCCCC3)c2c1 | . | 0 | . | 0% | . | .
CCCCN(Cc1ccccc1)c1ncnc2nc[nH]c12 | -1 | 7 | -5% | 13µM* | -15 | -6%
Cc1sc2ncn(CC(=O)N3CCN(c4cccc(Cl)c4)CC3)c(=O)c2c1S(=O)(=O)N1CCC(C)CC1 | . | 0 | . | . | -9 | .
O=C(Nc1ccc(F)cc1F)C1CCN(S(=O)(=O)c2ccc3[nH]c(=O)ccc3c2)CC1 | . | 1 | . | 18% | 7 | .
CCOC(=O)c1ccc(NC(=S)Nc2ccc(C)cc2)cc1 | 0 | 0 | -1% | 13µM* | 13 | -2%
